The source of these data is PubChem BioAssay (NCI).

Where “and” joins values, the source holds several entries; their conditions need not be identical. Equal entries are not always repeated. The panel holds about 79,000 compounds, 15% with a hit somewhere; the sample as a whole holds those more often. Some structures have more than one record in an assay (separate samples or runs), and their calls can disagree. Calls of active or inactive are those of the source. No stated cut-off is given here; in the data, active means growth inhibition above about 70%; inactive means the rest.

A short description of assay [1]: NCI Yeast Anticancer Drug Screen. Data for the rad50 strain (AID 155).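 Further: 0% = growth of vehicle-only cultures of the same strain.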 Conditions: S. cerevisiae rad50 strain growth inhibition, stronger effect = higher value. The method, boiled down: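 Inhibition values express reduced yeast growth in compound-treated cultures relative to vehicle-treated controls.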
Assay [2] in a line: NCI Yeast Anticancer Drug Screen. Data for the mec2-1 strain (AID 157). Conditions: S. cerevisiae mec2-1 strain, stronger effect = higher value. The procedure, abridged: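 Test agents were screened against the mec2-1 yeast strain, with defined DNA repair or cell cycle alteration. Growth was scored as inhibition against vehicle-only controls.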
Assay [3] can be described thus: NCI Yeast Anticancer Drug Screen. Data for the sgs1 mgt1 strain (AID 161).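 Further: 0% = growth of cultures given vehicle only.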 Conditions: S. cerevisiae sgs1 mgt1 strain, stronger effect = higher value. The method, boiled down: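 Genetically altered yeast, compound exposure, growth inhibition relative to vehicle.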
The nature of assay [4]: NCI Yeast Anticancer Drug Screen. Data for the cln2 rad14 strain (AID 165).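 Further: 0% = growth equal to vehicle treated cultures.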 Conditions: S. cerevisiae cln2 rad14 strain, stronger effect = higher value. The procedure, abridged: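 Growth of compound-exposed yeast (cln2 rad14 genotype) measured and expressed as inhibition relative to vehicle.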
Assay [5] can be described thus: NCI Yeast Anticancer Drug Screen. Data for the bub3 strain (AID 167). As to conditions: S. cerevisiae bub3 mutant strain, stronger effect = higher value. The procedure, abridged:
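Steps: expose the mutant yeast strain to compound; grow alongside vehicle-treated cultures; measure growth; express inhibition against the vehicle cultures.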

A short description of assay [6]: NCI Yeast Anticancer Drug Screen. Data for the mlh1 rad18 strain (AID 175). As to conditions: S. cerevisiae mlh1 rad18 strain growth inhibition, stronger effect = higher value. The procedure, abridged: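 In this whole-cell yeast screen, a strain with altered DNA damage repair is challenged with compound, and its growth is measured against matched vehicle-treated controls.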

Where [7] appears, read: at 5.0 µM (retest, dose inferred, filed as 0.5).
The mark [8] stands for this setting: at 50.0 µM (retest, dose inferred, filed as 5.0).

With `NC(=O)SCC(=O)NNc1ccccc1`, the growth inhibition in assay [1] (setting [7]) was 16% (inactive); in assay [1] (setting [8]), 54% (inactive); in assay [1] (at 50.0 µM), 48.1% (inactive) and 88.1% (active); in assay [2] (setting [7]), 1% (inactive); in assay [2] (setting [8]), 40% (inactive); in assay [2] (at 50.0 µM) it was 13.3% (inactive) and 39.9% (inactive). The growth inhibition in assay [3] (setting [7]) is 5% (inactive); in assay [3] (setting [8]), 41% (inactive); in assay [3] (at 50.0 µM), 87.8% (active); in assay [4] (setting [7]), 11% (inactive); in assay [4] (setting [8]) it was 60% (inactive); in assay [4] (at 50.0 µM), 82.2% (active). The growth inhibition in assay [5] (setting [7]) was 13% (inactive); in assay [5] (setting [8]), 88% (active); in assay [5] (at 50.0 µM) it was 86% (active); in assay [6] (setting [7]), 14% (inactive); in assay [6] (setting [8]), 81% (active); in assay [6] (at 50.0 µM) it was 51.5% (inactive) and 88.9% (active).

With `O=C1c2ccccc2C(=O)c2c(O)c(O)cc(O)c21`, the growth inhibition is 97% (active) in assay [1] (setting [7]); 97% (active) in assay [1] (setting [8]); 88.5% (active) and 11.4% (inactive) in assay [1] (at 50.0 µM); 99% (active) in assay [2] (setting [7]); 98% (active) in assay [2] (setting [8]); 86.2% (active) and -3.5% (inactive) in assay [2] (at 50.0 µM). Besides, the growth inhibition is 98% (active) in assay [3] (setting [7]); 97% (active) in assay [3] (setting [8]); 86% (active) and 14.2% (inactive) in assay [3] (at 50.0 µM); 59% (inactive) in assay [4] (setting [7]); 95% (active) in assay [4] (setting [8]); 72.4% (active) and 9.2% (inactive) in assay [4] (at 50.0 µM). The growth inhibition in assay [5] (setting [7]) was 98% (active); in assay [5] (setting [8]), 97% (active); in assay [5] (at 50.0 µM), 86.1% (active) and -9.1% (inactive); in assay [6] (setting [7]) it was 99% (active); in assay [6] (setting [8]), 97% (active); in assay [6] (at 50.0 µM), 85.5% (active) and 25% (inactive).

`CC1=CC(C)=Nc2ccc(Cl)cc2N1`: the growth inhibition in assay [1] (setting [7]) is -2% (inactive); in assay [1] (setting [8]), 9% (inactive); in assay [1] (at 50.0 µM) it was -1.1% (inactive) and 52% (inactive); in assay [2] (setting [7]), 2% (inactive); in assay [2] (setting [8]) it was 2% (inactive); in assay [2] (at 50.0 µM), 11.4% (inactive) and 2.6% (inactive). Further, the growth inhibition is -4% (inactive) in assay [3] (setting [7]); -1% (inactive) in assay [3] (setting [8]); -5.1% (inactive) and 41% (inactive) in assay [3] (at 50.0 µM); 1% (inactive) in assay [4] (setting [7]); 7% (inactive) in assay [4] (setting [8]); -15.9% (inactive) and -11.8% (inactive) in assay [4] (at 50.0 µM). In addition, the growth inhibition is -2% (inactive) in assay [5] (setting [7]); -7% (inactive) in assay [5] (setting [8]); -2.9% (inactive) and 21.6% (inactive) in assay [5] (at 50.0 µM); -2% (inactive) in assay [6] (setting [7]); 7% (inactive) in assay [6] (setting [8]); 9.35% (inactive) and 75.1% (active) in assay [6] (at 50.0 µM).

With `CCC[CH2][Sn]1([CH2]CCC)[O]N=C(c2ccccc2)C(c2ccccc2)[O]1` (stereo unspecified), the growth inhibition is 19% (inactive) in assay [1] (setting [7]); 19% (inactive) in assay [1] (setting [8]); 88.4% (active) in assay [1] (at 50.0 µM); 20% (inactive) in assay [2] (setting [7]); 20% (inactive) in assay [2] (setting [8]); 87.8% (active) in assay [2] (at 50.0 µM). Also, the growth inhibition in assay [3] (setting [7]) is -1% (inactive); in assay [3] (setting [8]), -1% (inactive); in assay [3] (at 50.0 µM), 89.4% (active); in assay [4] (setting [7]) it was 8% (inactive); in assay [4] (setting [8]), 8% (inactive); in assay [4] (at 50.0 µM), 79.7% (active). The growth inhibition in assay [5] (setting [7]) is 12% (inactive); in assay [5] (setting [8]), 12% (inactive); in assay [5] (at 50.0 µM) it was 78.8% (active); in assay [6] (setting [7]), 12% (inactive); in assay [6] (setting [8]), 12% (inactive); in assay [6] (at 50.0 µM), 79.9% (active).

For the compound `CCOC(=O)Nc1c(C)cc(C)c(Br)c1C`, the growth inhibition was -3% (inactive) in assay [1] (setting [7]); -3% (inactive) in assay [1] (setting [8]); 97.2% (active) in assay [1] (at 50.0 µM); -12% (inactive) in assay [2] (setting [7]); 6% (inactive) in assay [2] (setting [8]); 98.7% (active) in assay [2] (at 50.0 µM). The growth inhibition in assay [3] (setting [7]) is 1% (inactive); in assay [3] (setting [8]), 12% (inactive); in assay [3] (at 50.0 µM), 94.9% (active); in assay [4] (setting [7]) it was 0% (inactive); in assay [4] (setting [8]), -20% (inactive); in assay [4] (at 50.0 µM) it was 98.9% (active). For the same compound, the growth inhibition in assay [5] (setting [7]) was -5% (inactive); in assay [5] (setting [8]), -8% (inactive); in assay [5] (at 50.0 µM), 98.6% (active); in assay [6] (setting [7]), 9% (inactive); in assay [6] (setting [8]), 22% (inactive); in assay [6] (at 50.0 µM), 99.2% (active).

Turning to `CC1=NC(=Cc2ccc([N+](=O)[O-])cc2)C(=O)N1n1c(-c2ccccc2)nc2ccccc2c1=O`, the growth inhibition in assay [1] (setting [7]) was 3% (inactive); in assay [1] (setting [8]), 1% (inactive); in assay [1] (at 50.0 µM) it was 48.9% (inactive); in assay [2] (setting [7]), -13% (inactive); in assay [2] (setting [8]) it was 0% (inactive); in assay [2] (at 50.0 µM) it was 63.8% (inactive). The growth inhibition is 5% (inactive) in assay [3] (setting [7]); 7% (inactive) in assay [3] (setting [8]); 45.3% (inactive) in assay [3] (at 50.0 µM); 13% (inactive) in assay [4] (setting [7]); 11% (inactive) in assay [4] (setting [8]); 77% (active) in assay [4] (at 50.0 µM). The growth inhibition is -15% (inactive) in assay [5] (setting [7]); -2% (inactive) in assay [5] (setting [8]); 68% (inactive) in assay [5] (at 50.0 µM); 11% (inactive) in assay [6] (setting [7]); 1% (inactive) in assay [6] (setting [8]); 62.8% (inactive) in assay [6] (at 50.0 µM).

On to `O=C1NS(=O)(=O)c2ccccc21`, for which the growth inhibition in assay [1] (setting [7]) is -9% (inactive); in assay [1] (setting [8]) it was -81% (inactive); in assay [1] (at 50.0 µM), 23.3% (inactive) and 33% (inactive); in assay [2] (setting [7]), -30% (inactive); in assay [2] (setting [8]), -32% (inactive); in assay [2] (at 50.0 µM), 13.6% (inactive) and -8.5% (inactive). In addition, the growth inhibition in assay [3] (setting [7]) is -11% (inactive); in assay [3] (setting [8]), -43% (inactive); in assay [3] (at 50.0 µM) it was -12.1% (inactive) and 24.2% (inactive); in assay [4] (setting [7]), -2% (inactive); in assay [4] (setting [8]) it was -17% (inactive); in assay [4] (at 50.0 µM), 47.5% (inactive) and 29.4% (inactive). Further, the growth inhibition in assay [5] (setting [7]) is -29% (inactive); in assay [5] (setting [8]), -122% (inactive); in assay [5] (at 50.0 µM), 30.9% (inactive) and 50.3% (inactive); in assay [6] (setting [7]), -6% (inactive); in assay [6] (setting [8]) it was -43% (inactive); in assay [6] (at 50.0 µM) it was -19.4% (inactive) and 20.9% (inactive).
